Assay outcomes: PubChem, several laboratories
HNF4A DNA FP: change in binding of human HNF4 alpha to DNA. HNF4a-FITC DNA binding, fluorescence polarization, 1 h. activity change, % at 10 µM. 360,000 compounds, 0.3% hits; in the data active = activity change above about 30%, passing the limit was not always enough
NRP1-CendR mod: alters CendR peptide binding to human NRP-1; 360,000 compounds, 0.85% hits; inhibition, % at 25 µM; O14786; FAM-RPARPAR peptide binding to NRP-1, fluorescence polarization; AID 602438;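 active = inhibition or corrected inhibition above about 18%, plus a signal ratio from 0.5 to 1.5, limit read from the data, passing the limit was not always enough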
Target sequence (O14786 whole entry, looked up): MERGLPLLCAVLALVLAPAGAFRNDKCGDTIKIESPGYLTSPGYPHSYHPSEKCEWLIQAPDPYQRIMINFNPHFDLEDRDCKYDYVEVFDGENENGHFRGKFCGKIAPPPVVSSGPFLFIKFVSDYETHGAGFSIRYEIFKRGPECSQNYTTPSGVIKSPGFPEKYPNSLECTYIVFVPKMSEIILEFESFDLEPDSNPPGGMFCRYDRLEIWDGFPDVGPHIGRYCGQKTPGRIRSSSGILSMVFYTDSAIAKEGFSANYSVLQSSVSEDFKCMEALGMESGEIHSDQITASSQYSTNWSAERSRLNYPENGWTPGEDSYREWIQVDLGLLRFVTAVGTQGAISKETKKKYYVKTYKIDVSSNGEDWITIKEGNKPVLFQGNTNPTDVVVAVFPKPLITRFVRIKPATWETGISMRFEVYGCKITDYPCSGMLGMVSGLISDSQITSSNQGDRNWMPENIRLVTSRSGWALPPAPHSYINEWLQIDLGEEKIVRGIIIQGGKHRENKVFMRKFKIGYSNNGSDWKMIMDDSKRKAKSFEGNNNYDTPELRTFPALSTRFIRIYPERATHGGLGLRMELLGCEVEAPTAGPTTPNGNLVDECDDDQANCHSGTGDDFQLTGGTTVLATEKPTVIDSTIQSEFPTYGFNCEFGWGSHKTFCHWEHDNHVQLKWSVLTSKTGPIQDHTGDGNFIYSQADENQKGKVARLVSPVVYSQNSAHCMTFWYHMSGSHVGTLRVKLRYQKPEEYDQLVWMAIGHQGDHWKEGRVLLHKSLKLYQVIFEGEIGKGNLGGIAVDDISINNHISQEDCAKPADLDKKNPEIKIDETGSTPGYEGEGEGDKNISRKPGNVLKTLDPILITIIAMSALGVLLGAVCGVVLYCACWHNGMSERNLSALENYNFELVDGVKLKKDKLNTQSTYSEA
TPT1 inhibitor: C. albicans TPT1 enzyme inhibition | recombinant caTPT1, FP RNA substrate dephosphorylation | inhibition, % at 5 µM | 300,000 compounds, 0.81% hits;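 active = inhibition above the mean of all tested compounds plus 3 SD, set per screening campaign, cut at about 24% in these data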
CTSL1 counter: cathepsin L1 inhibition, PFM18AAP counter-screen; recombinant F. hepatica cathepsin L1, Z-Leu-Arg-MCA fluorescence; inhibition, % at 5.96 µM; 300,000 compounds, 0.49% hits; AID 1906;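 active = inhibition above the mean of all tested compounds plus 3 SD, set per screening campaign, cut at about 17% in these data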
PHOSPHO1 inh: inhibitors of human PHOSPHO1 phosphatase; recombinant PHOSPHO1, absorbance phosphatase assay; inhibition, % at 13.3 µM; 290,000 compounds, 1.1% hits; AID 1565; in the data active = inhibition above about 60%
Rpn11 inh: inhibitors of human proteasome Rpn11. human 26S proteasome, Ub4-pepOG fluorescence polarization; 20S core pre-blocked with epoxomicin. inhibition, % at 20 µM. 360,000 compounds, 0.59% hits;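 active = inhibition at 20 µM, scaled to each plate's controls, above about 33%, limit read from the data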
Each line names hits and unclear results; the compound was inactive in the other large screens. The list is not random: actives were taken first. Their share in the collection is about 3.3%.

Cc1cccc(N2CCN(C(=S)Nc3ccc4nc(N5CCN(C)CC5)cc(C)c4c3)CC2)c1C	HNF4A DNA FP 59 (no result: TPT1 inhibitor, CTSL1 counter)
CC(C)(C)Cc1nnc(NS(=O)(=O)c2ccc(F)cc2)s1	PHOSPHO1 inh 78
COc1ccc2c(Cl)c(C(=O)NCCc3ccc(S(N)(=O)=O)cc3)sc2c1	none
Cc1[nH]c(=O)c(C#N)c2c1COC(C)(C)C2	none
FC(F)(F)c1cccc(-c2nnc(-c3ccccc3)c(N3CCOCC3)n2)c1	CTSL1 counter 17
COc1ccccc1C(=O)N=Nc1c(O)[nH]c2ccc([N+](=O)[O-])cc12	none (no result: TPT1 inhibitor, CTSL1 counter)
CCCSC1=N/C(=C\c2ccc3c(c2)OCO3)C(=O)S1	none
CC(=O)C1=C(C)NC(SCC(N)=O)=C(C#N)C1C (centres undefined)	PHOSPHO1 inh 88
Cc1ccnc2nc(C(=O)OCC(=O)N(Cc3ccccc3)C(C)(C)C)nn12	none (no result: TPT1 inhibitor, CTSL1 counter, PHOSPHO1 inh)
O=C(CCl)NN=C(c1ccccc1)c1ccccc1	CTSL1 counter 37
COC(=O)/C(=C(/F)Sc1cc(C)c(O)c(C)c1)C(F)(F)F	PHOSPHO1 inh 63.7
Cc1ccc(C)c(OCCCC(C)(C)C(=O)O)c1	none
Cc1[nH]c2ccccc2c1C(=O)C(=O)N1CCN(C)CC1	PHOSPHO1 inh 68
CCCc1cc(Nc2cccc(OC)c2)n2ncnc2n1	CTSL1 counter 18
CC1CCCCC1NC(=O)C(C)N1C(=O)c2ccccc2C1=O (centres undefined)	none (no result: TPT1 inhibitor, CTSL1 counter, PHOSPHO1 inh)
CC1CCCN(c2nc3nonc3nc2Nc2ccccc2F)C1 (centres undefined)	none
Nn1c(Cc2cccc3ccccc23)nnc1SCC(=O)NC1CCS(=O)(=O)C1 (centres undefined)	PHOSPHO1 inh 90
COc1cccc(CCC(=O)O)c1OC	CTSL1 counter 18.6 (no result: PHOSPHO1 inh)
COCCCn1c(-c2ccc(S(=O)(=O)N3CCOCC3)cc2)csc1=Nc1ccccc1	PHOSPHO1 inh 69.1
COc1ccc(Oc2c(C)oc3c(CN4CCOCC4)c(O)ccc3c2=O)cc1	PHOSPHO1 inh 60.1
O=C(CSc1nc(-c2ccccc2)nc2c1Cc1ccccc1O2)Nc1ccc(C(=O)O)cc1	Rpn11 inh 51.4 (no result: TPT1 inhibitor, CTSL1 counter)
CCOC(=O)c1c(C)[nH]c(C(=O)OCc2nc3ccsc3c(=O)[nH]2)c1C	none (no result: TPT1 inhibitor, CTSL1 counter, PHOSPHO1 inh)
CC(C)N(C(=O)Nc1ccc2nsnc2c1)C(C)C	CTSL1 counter 114.1 (no result: HNF4A DNA FP, NRP1-CendR mod, Rpn11 inh)
COC(=O)c1ccccc1NC(=O)c1ccc(-c2ccc(Br)cc2)o1	none
Cc1ccc(S(=O)(=O)/N=C2/NC(=O)/C(=C/c3cccnc3)S2)cc1	none
CC(=O)C1=CCC(c2ccccc2)N(S(=O)(=O)c2cccc(C)c2)C1 (centres undefined)	none (no result: TPT1 inhibitor, CTSL1 counter, PHOSPHO1 inh)
c1coc(-c2nnc(-c3ccco3)nn2)c1	CTSL1 counter 23
CCOC(=O)CCC(=O)NNC(=O)COc1ccc(C(C)C)cc1Br	none
CSc1ncc(Cl)c(C(=O)Nc2ccccc2C)n1	none
Cn1ccc2c([N+](=O)[O-])cccc2c1=O	none
CN(C)c1ccc(C(=S)N2CCCCC2)cc1Br	none
CCc1c(C)sc(NC(=O)c2cccs2)c1C(=O)OC(C)C	none
CN1CCN(C(=S)c2ccc(Br)cc2)CC1	PHOSPHO1 inh 61.3
O=C(Cc1cccc(NC(=O)C2CCN(C(=O)C3CCCC3)CC2)c1)Nc1cccc(C(=O)N2CCCCC2)c1	none (no result: TPT1 inhibitor, CTSL1 counter, PHOSPHO1 inh)
CC(C)(C)NC(=S)NNC(=O)c1ccccc1Cl	none
CCOC(=O)c1c(S(=O)(=O)NCC2CCN(CCc3cccs3)CC2)c(C)n(C)c1C	none
Cc1cc(Br)cn2c(Cc3ccsc3)c(C3CCCCC3)nc12	NRP1-CendR mod 35.1 (no result: TPT1 inhibitor, CTSL1 counter, PHOSPHO1 inh)
CC(C)CC(NC(=O)C1CCC(C)CC1)C(=O)NCCN1CCOCC1 (centres undefined)	CTSL1 counter 59.7
CC(C)C[C@H](NC(=O)OC(C)(C)C)c1nnc(SCc2ccccc2)o1	CTSL1 counter 22.6
CC(C)(C)c1cc(NC(=O)CCl)n(-c2ccccc2)n1	CTSL1 counter 57
O=C1c2cccc3c([N+](=O)[O-])ccc(c23)C(=O)N1Cc1cccnc1	NRP1-CendR mod 69 (no result: TPT1 inhibitor, CTSL1 counter)
CCc1ccccc1NC(=O)CSc1nc(C)c(C)o1	none (no result: TPT1 inhibitor, CTSL1 counter)
CCN(CC)c1ccc(/C=N/NC(=O)CNC(=O)c2ccc3c(c2)OCCO3)cc1	none
